In PubChem BioAssay (NCI):
This is part of a sample that, as a whole, favours compounds with a hit. Of some 83,000 tested, about 20% had one in any assay.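 Plates (96-well) were seeded with cells, treated with compound at one concentration, and incubated for 48 hours before percent growth was determined.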 Values without a mark were called inactive. The source made the active and inactive calls. Rule for the calls: active = growth percent below 10; inactive = the rest.

Tested on: K-562 leukemia
Assay: NCI-60 one-dose screen, 48 h (100 = growth as untreated, 0 = no growth, -100 = all killed)
Settings: 10 µM unless noted

| Structure (SMILES) | growth |
| --- | --- |
| N#CC1=C(N)Oc2c(c(N)nn2-c2ccccc2)C1c1ccc(Cl)cc1Cl (stereo not drawn) | 89.6% |
| C=C(C)[C@@H]1CC[C@]2(C=O)CC[C@]3(C)[C@H](CC[C@@H]4[C@@]5(C)C/C(=C/c6cccnc6)C(=O)C(C)(C)[C@@H]5CC[C@]43C)[C@@H]12 | 32.3% |
| C=C(C)[C@@H]1CC[C@]2(C(=O)N3CCN(CC)CC3)CC[C@]3(C)[C@H](CC[C@@H]4[C@@](C)(CCC(=O)N5CCN(CC)CC5)[C@H](C(=C)C)CC[C@]43C)[C@@H]12 | 30.4% |
| CCN1CCN(C(=O)[C@]23CCC(C)(C)C[C@H]2C2=CC[C@@H]4[C@@]5(C)CC/C(=N/O)C(C)(C)[C@@H]5CC[C@@]4(C)[C@]2(C)CC3)CC1 | 58.8% |
| N#CC1=C(N)Oc2c(sc3c(F)cccc23)C1c1ccc(Cl)cc1 (stereo not drawn) | 14.2% |
| O=C1c2cccc3cccc(c23)C(=O)N1CC#Cc1ccc2c3c(cccc13)C(=O)N(CCN1CCNCC1)C2=O | -15.3% (active) |
| C=C(C)[C@@H]1CC[C@]2(/C=N/Nc3ccncc3)CC[C@]3(C)[C@H](CC[C@@H]4[C@@]5(C)CCCNC(C)(C)[C@@H]5CC[C@]43C)[C@@H]12 | 7.55% (active) |
| Cc1ccnc2c(OCc3ccccc3)cccc12 | 99.2% |
| C=CC(=O)N[C@H](Cc1ccc(-c2cc(Cl)cc(Cl)c2)cc1)[C@H](O)[C@@H](O)C(=O)O | 85% |
| C=COCCCCCCCCCCCCCCCCCC | 119% |
| COc1cc2ncnc(Nc3ccc(Oc4ccnc(C)c4)c(C)c3)c2cc1NC(=O)CC1CCSS1 (stereo not drawn) | -50.9% (active) |
| CN1CCN(c2nc(-c3csc(-c4cccs4)n3)cc3ccccc23)CC1 | -35.9% (active) |
| O=C(O[C@@H]1Cc2c(O)cc(O)cc2O[C@@H]1c1cc(O)c(O)c(O)c1)c1cc(O)c2c(c1)OCO2 | 91% |
| C/C(Cc1ccc(Cl)cc1)=C(/c1ccc(Cl)cc1)c1ccc(OCCN2CCCC2)cc1 | 15.2% |
| Cc1cc(N(CCCNc2ccnc3cc(Cl)ccc23)Cc2ccco2)nc(N2CCOCC2)n1 | 26.9% |
| Cc1ccccc1-c1nc(C(Cl)Cl)nc2cc(-c3ccccc3)nn12 | 52.2% |
| O=C1/C(=C\C(Cl)=C/c2ccc([N+](=O)[O-])cc2)SC(=S)N1CCc1ccc(O)cc1 | 6.62% (active) |
| Brc1ccc2c(c1)c(-c1nc(-c3c[nH]c4ncccc34)cs1)cn2CCCN1CCCCC1 | -64.4% (active) |
| Cn1c(/C(C#N)=C/c2ccc3ccccc3c2)cc2ccccc21 | 13.9% |

| Structure (SMILES) | growth |
| --- | --- |
| CN(CSc1ccc(Cl)cc1)c1ccc(CSc2ccc(Cl)cc2)cc1 | 83.7% |
| CCNCCCn1c2c(c3ccc([N+](=O)[O-])cc3c1=O)C(=O)c1cc(OC)cnc1-2 | -3.04% (active) |
| CC1(C)NC2=C(C(Nc3cccnc3)N1)C(c1ccc([N+](=O)[O-])cc1)C(C(=O)c1ccc(N=[N+]=[N-])cc1)O2 (stereo not drawn) | 101% |
| COc1ccc(C2C(C#N)=C(N)Oc3c2sc2c(F)cccc32)cc1 (stereo not drawn) | 9.11% (active) |
| COc1cc(-c2cc3ncccc3c3[nH]c(=O)c4cccnc4c23)cc(OC)c1OC | 10.5% |
| CCCCC/C(=C\c1ccccc1)C1OC(C)C(C)O1 (stereo not drawn) | 91.3% |
| COc1ccc2c(c1)c(-c1nc(-c3c[nH]c4ncccc34)cs1)cn2CCNC(=O)OC(C)(C)C | 62.4% |
| COc1cc(/C=C/c2cc(/C=C/c3ccc(O)c(OC)c3)n(-c3ccccc3)c(=O)n2)ccc1O | 53.9% |
| CCN1CCN(C(=O)[C@]23CC[C@@H](C)[C@H](C)[C@H]2C2=CC[C@@H]4[C@@]5(C)C/C(=C/c6cccc(OC)c6OC)C(=O)C(C)(C)[C@@H]5CC[C@@]4(C)[C@]2(C)CC3)CC1 | 16.3% |
| COc1cc2c(cc1-c1c(C)noc1C)ncc1nc(C3CCCCC3)n([C@@H](C)COC(F)F)c12 | 24.2% |
| CC(=O)OC[C@]12CC[C@@H](/C(C)=N/O)[C@@H]1[C@H]1CC[C@@H]3[C@@]4(C)CCCNC(C)(C)[C@@H]4CC[C@@]3(C)[C@]1(C)CC2 | 41.3% |
| Brc1cnc2[nH]cc(-c3nnc(-c4ccccc4)o3)c2c1 | 73.3% |
| COc1ccc2[nH]c(-c3ccc(Cl)cc3)cc(=O)c2c1 | 97.4% |
| CCN1CCN(C(=O)[C@]23CCC(C)(C)C[C@@H]2C2=CC[C@@H]4[C@@]5(C)C/C(=C/c6ccncc6)C(=O)C(C)(C)[C@@H]5CC[C@@]4(C)[C@]2(C)CC3)CC1 | -13.1% (active) |
| COc1ccc(/C=C(\C#N)c2cc3ccccc3n2S(C)(=O)=O)cc1 | 30.8% |
| Cc1ccc(S(=O)(=O)Nc2ccc(-c3cc(-c4cccc(F)c4)c(C#N)c(=O)[nH]3)cc2)cc1 | 54.9% |
| N#CC1=C(N)Oc2c(c(N)nn2-c2ccccc2)C1c1ccc(Cl)cc1 (stereo not drawn) | 106% |
| C=C(C)[C@@H]1CC[C@]2(CN)CC[C@]3(C)[C@H](CC[C@@H]4[C@@]5(C)CCC(=O)NC(C)(C)[C@@H]5CC[C@]43C)[C@@H]12 | -4.63% (active) |
| CC1(C)[C@@H](O)CC[C@]2(C)[C@H]3CC[C@@H]4[C@H]5[C@H](C(=O)/C=C/c6ccc(C(F)(F)F)cc6)CC[C@]5(CO)CC[C@@]4(C)[C@]3(C)CC[C@@H]12 | 32.9% |
